These results are taken from PubChem BioAssay (Tox21).

Records with an inconclusive call do not appear. Calls of active or inactive are those of the source. Unless noted, the call rests on the fitted dose curve; in most records, active means well fitted curve in the direction sought with a large enough effect in the repeat runs; inconclusive means weak or mixed curves; inactive means no such curve, though single readings can be large; an effect the other way counts as inactive or inconclusive.

Assay [1] can be described thus: qHTS assay to identify small molecule agonists of the endoplasmic reticulum stress response signaling pathway (AID 1159516; active means well fitted activation curve with a large enough effect in the signal ratio in the repeat runs, not every such curve was filed as active; the % refers to the signal ratio). In outline:
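An ESRE-bla HeLa cell assay: compounds were pin-transferred from DMSO onto overnight-plated cells and left 5 hr at 37 C. Substrate was then loaded for 2 hr at room temperature before reading fluorescence at 460 nm and 530 nm.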

Assay [2] is described as follows: qHTS assay to identify small molecule antagonists of the retinoid-related orphan receptor gamma (ROR-gamma) signaling pathway - cell viability counter screen (AID 1159520). Further: nearly all actives have a fitted effect of over 50% in size. Further: potency means the concentration at half of the fitted maximal effect. In outline:
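Tet-on ROR gamma CHO cells were given compounds for 2 hr, then doxycycline hyclate at 1 uM final, and incubated 16 hr at 37 C. Viability was measured as ATP content by CellTiter-Glo luminescence.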

Assay [3] concerns the target Nuclear receptor ROR-gamma (Homo sapiens) (UniProt P51449). The experiment in a line: qHTS assay to identify small molecule antagonists of the retinoid-related orphan receptor gamma (ROR-gamma) signaling pathway (AID 1159521; further: nearly all actives have a fitted effect of over 50% in size; further: potency means the concentration at half of the fitted maximal effect). In outline: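 Inducible-expression reporter assay: doxycycline (1 uM final) switched on RORγ in CHO cells bearing a ROR response element-luciferase construct, with test compounds present from 2 h beforehand. Decreased luminescence after 16 h defined antagonist activity.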

Assay [4] can be described thus: qHTS assay to identify small molecule agonists of the AP-1 signaling pathway - cell viability counter screen (AID 1159525; calls by dose curve; further: nearly all actives have a fitted effect of over 55% in size; further: potency means the concentration at half of the fitted maximal effect). In outline: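 AP-1-bla ME-180 cells in Opti-MEM with 0.5% dialyzed FBS, compound exposure 5 h at 37 C in 15-point titration. Viability read in the same wells as ATP content by CellTiter-Glo luminescence, normalised to tetra-n-octylammonium bromide and DMSO controls.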

Assay [5] is described as follows: qHTS assay to identify small molecule antagonists of the retinoid acid receptor (RAR) signaling pathway - cell viability counter screen (AID 1159551). Further: nearly all actives have a fitted effect of over 35% in size. In outline: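 Retinol-stimulated (1 uM final) C3RL4 cells, compound 6 h, 37 C; readout CellTiter-Glo luminescence (ATP) after 30 min RT incubation.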
A short description of assay [6]: qHTS assay to identify small molecule antagonists of the retinoic acid receptor (RAR) signaling pathway (AID 1159552; further: nearly all actives have a fitted effect of over 50% in size; further: potency means the concentration at half of the fitted maximal effect). In outline:
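Antagonism of retinol-induced RARE reporter activity was measured in C3RL4 cells. Exposure to compounds and 1 uM final retinol lasted 6 hr at 37 C, with luminescence as endpoint.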

Assay [7] is described as follows: qHTS assay to identify small molecule agonists of the retinoic acid receptor (RAR) signaling pathway (AID 1159553). Further: potency means the concentration at half of the fitted maximal effect. In outline:
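Reporter readout comes from luciferase under RARE control in C3RL4 cells; compound exposure lasts 6 hr at 37 C in 5% CO2, and luminescence is recorded following a 30 min room-temperature incubation with reagent.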

The nature of assay [8]: qHTS assay to identify small molecule antagonists of the estrogen related receptor (ERR) signaling pathway - cell viability counter screen (AID 1224818). Further: series mostly up to about 46 µM. In outline:
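After a 6 h pre-incubation, ERR cells were dosed by pin tool with compounds, positive/negative controls or DMSO alone. Following 17.5 h at 37 C and 30 min with CellTiter-Fluor, fluorescence was recorded.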

Assay [9] in a line: qHTS assay to identify small molecule antagonists of the estrogen related receptor signaling pathway with the pleiotropic PPARgamma coactivator (PGC) cell viability counter screen (AID 1224822; further: series mostly up to about 46 µM). In outline:
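PGC/ERR cells were plated at 2,000 per well and allowed 6 h to settle before compound addition. Following 17.5 h at 37 C, CellTiter-Fluor reagent was added and fluorescence was read 30 min later.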

Assay [10] is described as follows: qHTS assay to identify small molecule agonists of the vitamin D receptor (VDR) signaling pathway - cell viability counter screen (AID 743224). Further: nearly all actives have a fitted effect of over 50% in size. Further: potency means the concentration at half of the fitted maximal effect. In outline:
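Plated VDR-bla cells (4 h, 37C) received compound, incubated 16 h, then LiveBLAzer substrate 2 h RT; CellTiter-Glo added afterwards, luminescence read at 30 min.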

Assay [11] can be described thus: qHTS assay to identify small molecule antagonists of the vitamin D receptor (VDR) signaling pathway - cell viability counter screen (AID 743225). Further: nearly all actives have a fitted effect of over 50% in size. Further: potency means the concentration at half of the fitted maximal effect. In outline: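 Same-well multiplex: following 16 h treatment of HEK 293T cells carrying a UAS-driven beta-lactamase reporter with compound and agonist (3 nM final), and a 2 h FRET substrate step, CellTiter-Glo was added and luminescence read after 30 min.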

The target of assay [12] is Retinoic acid receptor RXR-alpha (Homo sapiens) (UniProt P19793). The assay is described as follows: qHTS assay to identify small molecule agonists of the RXR signaling pathway (AID 1159527; calls by dose curve; further: nearly all actives have a fitted effect of over 35% in size). In outline: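 Compounds in DMSO were added to RXR-alpha-UAS-bla HEK 293T cells kept in 2% charcoal-stripped serum, and incubated 16 hr at 37 C with 5% CO2. Reporter signal came from a 2 hr B/G FRET substrate step.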
Chain of Retinoic acid receptor RXR-alpha (Homo sapiens) (P19793 whole entry, looked up): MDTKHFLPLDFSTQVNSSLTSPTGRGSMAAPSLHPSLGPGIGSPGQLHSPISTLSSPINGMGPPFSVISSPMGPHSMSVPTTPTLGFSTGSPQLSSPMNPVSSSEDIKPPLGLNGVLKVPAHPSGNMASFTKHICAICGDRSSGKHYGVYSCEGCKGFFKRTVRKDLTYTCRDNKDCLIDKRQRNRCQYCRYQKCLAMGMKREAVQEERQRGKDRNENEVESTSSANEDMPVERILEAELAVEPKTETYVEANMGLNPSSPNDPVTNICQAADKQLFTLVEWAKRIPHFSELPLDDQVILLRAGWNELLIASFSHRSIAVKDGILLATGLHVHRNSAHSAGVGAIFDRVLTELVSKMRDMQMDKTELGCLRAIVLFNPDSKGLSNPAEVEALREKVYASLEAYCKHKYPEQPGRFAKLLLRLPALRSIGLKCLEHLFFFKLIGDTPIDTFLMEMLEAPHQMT

The nature of assay [13]: qHTS assay to identify small molecule antagonists of the estrogen related receptor (ERR) signaling pathway from Tox21 library - cell viability counter screen (AID 1224834). Further: nearly all actives have a fitted effect of over 30% in size. Further: potency means the concentration at half of the fitted maximal effect. In outline: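 After 17.5 h of compound exposure at 37 C, ERR cells are incubated with CellTiter-Fluor for 30 min and fluorescence intensity serves as the viability measure.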
The nature of assay [14]: qHTS assay to identify small molecule agonists of the RXR signaling pathway - cell viability counter screen (AID 1159529). Further: nearly all actives have a fitted effect of over 50% in size. Further: potency means the concentration at half of the fitted maximal effect. In outline:
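Counter screen: CellTiter-Glo luminescence. Cells: RXR-alpha-UAS-bla HEK 293T. Medium: 2% charcoal-stripped FBS. Treatment: 16 h, 37 C. Reagent incubation: 30 min, RT.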

Assay [15] in a line: qHTS assay to identify small molecule agonists of the endoplasmic reticulum stress response signaling pathway - cell viability counter screen (AID 1159517; calls by dose curve; further: nearly all actives have a fitted effect of over 50% in size; further: potency means the concentration at half of the fitted maximal effect). In outline:
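Counter-screen wells were identical to the reporter wells. Cells were plated at 1,500 per well and dosed for 5 hr, then read for luminescence 30 min after CellTiter-Glo addition.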

A short description of assay [16]: qHTS assay to identify small molecule agonists of the AP-1 signaling pathway (AID 1159526; calls by dose curve).
Assay [17] can be described thus: qHTS assay to identify small molecule antagonists of the estrogen related receptor (ERR) signaling pathway (AID 1224819). In outline: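 Luminescence readout (One-Glo, 30 min, RT) of ERR cell line after 18 h compound exposure at 37 C; cells seeded 2,000/well, pre-incubated 6 h, compounds pinned from DMSO stocks.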
The nature of assay [18]: qHTS assay to identify small molecule agonists of the estrogen related receptor (ERR) signaling pathway (AID 1224820). In outline:
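Quantitative HTS of the LOPAC library used NTP ERR reporter cells treated 18 h at 37 C. Signal is luminescence after One-Glo addition and a 30 min room-temperature incubation.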

Assay [19] concerns estrogen-related receptor alpha (ERRalpha) with PGC-1alpha coactivator, human. The experiment in a line: qHTS assay to identify small molecule antagonists of the estrogen related receptor signaling pathway with the pleiotropic PPARgamma coactivator (PGC) (AID 1224821; calls by dose curve). In outline: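 Quantitative HTS for antagonism: PGC/ERR cells received compounds after 6 h attachment and were incubated 18 h at 37 C, with luminescence (One-Glo) as the endpoint.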

Assay [20] is described as follows: qHTS assay to identify small molecule agonists of the estrogen related receptor signaling pathway with the pleiotropic PPARgamma coactivator (PGC) (AID 1224823). In outline:
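Cell-based luciferase assay in the NTP-supplied PGC/ERR line, 2,000 cells/well; 18 h compound exposure at 37 C, luminescence after One-Glo.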

For the compound `Cc1ccc(N)cc1O`, the Potency entry in assay [1], in [2], in assay [3], in [5], in assay [6] and in assay [8] was “inactive” in each case. Moreover, the Potency result in assay [9] is “inactive”. Also, the figures for the Potency in [4] and in assay [7] were 38.9 µM (active) and 12.2 µM (active), respectively.
Turning to `CCCCCCC(C)Nc1ccc(Nc2ccccc2)cc1` (stereo not drawn), the values for the Potency in assay [10] and in assay [11] were 38.9 µM (active) and 43.6 µM (active), respectively. Besides, the Potency entry in [1], in [5] and in assay [7] was “inactive” throughout.
Turning to `Nc1ncnc2c1ncn2[C@@H]1O[C@H](COP(=O)(O)O)[C@@H](O)[C@H]1O`, the Potency in assay [10] was 10.6 µM (active); in assay [11], 10.7 µM (active). Besides, the Potency result in [1], in [2], in assay [3], in assay [4], in assay [12] and in assay [6] was “inactive” in each case. Also, the Potency result in assay [7] and in assay [13] was “inactive” each time.
With `C=CC(=O)OCC(O)COc1ccccc1` (stereo not drawn), the Potency entry in assay [1] and in [14] was “inactive” each time. Also, the Potency in [3] was 61.1 µM (active).
As for `SCCCCCCCCS`, the Potency result in assay [10], in assay [2], in [3], in [4], in assay [16] and in assay [12] was “inactive” each time. In addition, the Potency result in [14], in assay [5], in assay [6], in [7] and in assay [13] was “inactive” in each case. Besides, in assay [15], the Potency is 34.7 µM (active).
`CCCCCCCCCCCCCCNCCO`: the Potency result in [10], in assay [11], in assay [3], in assay [4], in assay [16] and in [12] was “inactive” throughout. Further, the Potency result in assay [5] and in [13] was “inactive” throughout. Also, the Potency in [15] is 23.9 µM (active); in assay [2], 26.6 µM (active).
For `S=P(N1CC1)(N1CC1)N1CC1`, the Potency in [10] is 41 µM (active). Besides, the Potency result in assay [1], in assay [2], in assay [5], in assay [7], in [8] and in assay [17] was “inactive” each time. Besides, the Potency result in assay [9] and in [13] was “inactive” each time. For the same compound, the compound was called inactive in assay [18], in [19] and in [20].
With `COCC(=O)O[C@]1(CCN(C)CCCc2nc3ccccc3[nH]2)CCc2cc(F)ccc2[C@@H]1C(C)C`, the Potency is 26.6 µM (active) in assay [10]; 29.8 µM (active) in assay [2]; 26.6 µM (active) in assay [3]; 15.1 µM (active) in assay [14]; 26.6 µM (active) in [6]. In addition, in [1], the Potency result was “inactive”.
For the compound `C=C(C)C(=O)OCCC[Si](Cl)(Cl)Cl`, the Potency result in assay [10], in [11], in [15], in assay [2], in assay [3] and in assay [4] was “inactive” each time. The Potency entry in [16], in assay [12], in assay [14], in [5], in assay [7] and in [13] was “inactive” throughout.
Take `CCCCCCOc1ccc(O)cc1`: the Potency entry in [1], in assay [2], in assay [3], in [5] and in assay [6] was “inactive” throughout. The Potency in [7] is 0.611 µM (active); in assay [13], 27.3 µM (active).
Take `CC(C)c1ccc(O)c(C(C)C)c1`: the Potency result in [1], in assay [3], in assay [6], in [7] and in assay [13] was “inactive” in each case. For the same compound, in assay [14], the Potency is 38.9 µM (active).
In the case of `CC(=O)OC(OC(C)=O)c1ccc([N+](=O)[O-])o1`, the Potency in assay [10] is 44.4 µM (active); in assay [11], 49.8 µM (active); in [3] it was 31.2 µM (active); in assay [6] it was 27.8 µM (active); in [13], 62.2 µM (active). In assay [1], the Potency entry was “inactive”.
